According to PubChem BioAssay (NCATS):
Records with an inconclusive call do not appear. Activity calls are given as the source filed them. Unless noted, calls come from the whole dose curve; as a rule, active = well fitted curve in the direction sought with a large enough effect; inconclusive = small, poorly fitted or top-dose-only effect, or another doubt; inactive = no such curve, though single readings can be large; an effect the other way counts as inactive or inconclusive.

How the values were obtained:
[1] = High Content Imaging Cell-Based qHTS for Inhibitors of the mTORC1 Signaling Pathway in MEF (Tsc2-/-, p53-/-) Cells (AID 2666);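 note: percent of cells scored positive for phospho-rpS6 Ser235/236 immunostaining by imaging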
Outline: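 Cells were plated, dosed with compound after 24 hrs, and incubated another 24 hrs at 37 degree Celsius. Fixed cells were immunostained for phospho-rpS6 Ser235/236 and counterstained, and the normalized signal was scored as % active cells against rapamycin and DMSO controls.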

[2] = High Content Imaging Cell-Based qHTS for Inhibitors of the mTORC1 Signaling Pathway in MEF Cells (AID 2667);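 note: Tsc2-/- p53-/- MEFs stably re-expressing wild-type Tsc2 exposed 24 h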
Outline: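 Immunofluorescence for rpS6 phosphorylation in MEFs of Tsc2-/-, p53-/- background rescued with WT Tsc2. Compound exposure lasted 24 hrs. Inhibition was scored against rapamycin-treated control wells.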

[3] = Cytometry Cell-Based qHTS for Inhibitors of the mTORC1 Signaling Pathway in MEF cells (AID 2668);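 note: Tsc2-/- p53-/- mouse embryonic fibroblasts stably re-expressing wild-type Tsc2; percent cells positive for phospho-rpS6 Ser235/236 relative to propidium iodide stain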
Outline: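 Tsc2-/-, p53-/- MEFs re-expressing WT Tsc2; cpd 24 hrs, 37 degree Celsius; PFA fix, Alexa-488 p-rpS6 (Ser235/236) Ab 2 hrs RT, PI counterstain; Acumen 488nm scan; p-S6/PI ratio → % positive cells; PI count = viability.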

[4] = biological target: Ubiquitin carboxyl-terminal hydrolase 2 (Homo sapiens) (UniProt O75604); assay: qHTS Validation Assay for Inhibitors of Ubiquitin-specific Protease USP2a Using CHOP2 as the Reporter (AID 463106)
Outline: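 10nM USP2 core + cpd, 30min RT; add 25nM Ub-CHOP2/25nM substrate; 60min RT; FI 485/531nm. Buffer Tris pH 8.0, CaCl2, BME, CHAPS. Norm. to NEM = 100% inhibition; time-zero read flags fluorescent artifacts.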

[5] = biological target: DNA polymerase III PolC-type (Bacillus subtilis (strain 168)) (UniProt P13267); assay: qHTS Validation Assay for the Inhibitors of DNA Replication in Gram-Positive Bacteria (AID 485295);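 note: reconstituted holoenzyme with PolC plus beta clamp SSB and primase; PicoGreen fluorescence of double-stranded DNA made on primed circular M13 template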
Outline: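 First, compound is mixed with the reconstituted replication complex and held at room temperature. Next, circular single-stranded M13Gori with nucleotides starts synthesis. Finally, PicoGreen in EDTA halts the reaction and stains double-stranded product for fluorescence reading.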

[6] = biological target: Tumor susceptibility gene 101 protein (Homo sapiens) (UniProt Q99816); assay: qHTS Validation Assay for Iinhibitors of HIV-1 Budding by Blocking the Interaction of PTAP/TSG101 (AID 485342; calls by dose curve)
Outline: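 Binding of a FITC-tagged PTAP-motif peptide (50 nM) to the Tsg101 binding domain (10 uM) is monitored by fluorescence polarization. Compounds are pin-delivered before peptide addition, and incubation runs 20 min at room temperature.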

[7] = qHTS Validation Assay to Find Inhibitors of Chronic Active B-Cell Receptor Signaling (AID 485345; active = well fitted curve in the direction sought with a large enough effect in the main read-out, with a control signal flat, not every such curve was filed as active)
Outline: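 Read-out: ratio of filter-corrected green (IkappaBalpha fusion) to red (native) luciferase signal in doxycycline-induced TMD8 cells after 4 h at 37C. Titration spanned 46 uM–3 nM; Data were normalised to basal cells and 10 uM MG-132 wells.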

[8] = biological target: Beta-2 adrenergic receptor (Homo sapiens) (UniProt P07550); assay: qHTS validation assay of beta-arrestin-biased ligands of beta2-adrenergic receptor (AID 485366)
Outline: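 Arrestin-recruitment (Tango) reporter: ligand-bound beta2-AR recruits beta-arrestin, releasing tTA, which upregulates luciferase. Titrations of up to 46 microM incubated 18 hr at 37 degrees C before luminescent readout.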

[9] = biological target: ATP-dependent 6-phosphofructokinase (Trypanosoma brucei brucei) (UniProt O15648); assay: qHTS Validation Assay to Find Inhibitors of T. brucei phosphofructokinase (AID 485368); conditions: T. brucei PFK enzyme assay, qHTS 7-point titration; at 57.5 µM (top of the series)
Outline: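 Steps: substrate mix (0.5 mM F6P, 0.1 mM ATP, MgCl2, TEA pH 8.0); compound; 1.25 nM T. brucei PFK; 45 min RT; ATP depletion 10 min; ADP-to-ATP detection 10 min; luminescence read; curve fitting and classification.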

[10] = biological target: Thioredoxin reductase 1, cytoplasmic (Rattus norvegicus) (UniProt O89049); assay: qHTS Assay for Substrates of Mammalian Selenoprotein Thioredoxin Reductase 1 (TrxR1) (AID 488772);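 note: NADPH fluorescence in the first read after selenite addition and not the 8 min delta; a drop in NADPH fluorescence below the no-compound background marks a TrxR1 substrate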
Outline: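 Quantitative HTS in Tris-HCl buffer at pH 7.5 with EDTA and Tween-20, using rat TrxR1, 400 uM NADPH and 400 uM selenite (final). A fall in initial NADPH fluorescence relative to background marked substrate behaviour.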

[11] = biological target: Thioredoxin reductase 1, cytoplasmic (Rattus norvegicus) (UniProt O89049); assay: qHTS Assay for Inhibitors of Mammalian Selenoprotein Thioredoxin Reductase 1 (TrxR1) (AID 488773);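 note: drop in NADPH fluorescence over an 8 min run after selenite addition; nearly all actives have a fitted effect of over 40% in size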
Outline: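 Steps: enzyme (90 nM) plus NADPH (400 uM final), 5 min at ~22 deg C; compound added, 15 min; selenite (400 uM final) added; fluorescence followed for 8 min. Concentration-response curves derived from the normalized delta values.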

[12] = biological target: Flap endonuclease 1 (Homo sapiens) (UniProt P39748); assay: qHTS Validation Assay for the Inhibitors of Human Flap endonuclease 1 (FEN1) (AID 488816)
Outline: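 Readings taken at 0 and 15 min after starting the reaction with 50 nM (final) substrate supplied the signal. Compounds had first sat with 10 nM FEN1 reagent for 15 min at room temperature. Values come from Hill-equation concentration-response fits.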

[13] = biological target: Chromobox protein homolog 1 (Homo sapiens) (UniProt P83916); assay: qHTS Validation Assay for Inhibitors of HP1-beta Chromodomain Interactions with Methylated Histone Tails (AID 488953);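 note: loss of AlphaScreen luminescence from HP1-beta binding biotinylated H3K9me3 peptide; nearly all actives have a fitted effect of over 50% in size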
Outline: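 Measured as loss of AlphaScreen luminescence from streptavidin donor and nickel acceptor beads (10 ug/mL final) bridging HP1-beta and biotin-H3(1-18)K9me3, each 50 nM. Compounds met the preassembled complex for 30 min at RT.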

[14] = biological target: Methanococcus maripaludis chaperonin (MmCpn) (UniProt Q6LX38); assay: High-Throughput Screening for Modulators of Cytosolic Chaperonin Activity: MmCpn Primary Screen (AID 488978);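 note: 50 nM MmCpn enzyme hydrolysing 30 µM ATP at 37 °C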
Outline: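 Steps: chaperonin 50 nM final; add compound, 5 min RT; start with ATP, 30 uM final; hold 10 min at 37C; add ADP Transcreener HTRF reagent, 5 min; read ex 320, em 590 and 665 nm.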

[15] = biological target: D(1A) dopamine receptor (Homo sapiens) (UniProt P21728); assay: HTS Assay for Allosteric Agonists of the Human D1 Dopamine Receptor: Primary Screen for Agonists (AID 488981)
Outline: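 Calcium flux in an inducible, force-coupled HEK293 Trex D1 line (overnight at 30 C): agonist mode is the 180 s kinetic read after compound; potentiator mode is the following 180 s read after dopamine at EC20.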

[16] = biological target: D(1A) dopamine receptor (Homo sapiens) (UniProt P21728); assay: HTS Assay for Allosteric Agonists of the Human D1 Dopamine Receptor: Primary Screen for Antagonists (AID 488983);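 note: calcium flux response to an EC80 dopamine challenge measured with no-wash dye; nearly all actives have a fitted effect of over 65% in size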
Outline: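 Screening of inducible HEK293 T-REx D1 cells: compound first, EC80 dopamine 180 s later, each phase read kinetically for calcium over 180 s.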

[17] = Validation screen for small molecules that induce genotoxicity in human embryonic kidney (HEK293T) cells expressing luciferase-tagged ELG1 (AID 493106)
Outline: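 Reporter-gene quantitative HTS in HEK293T cells carrying luciferase-tagged ELG1, whose level climbs under genotoxic stress. Compound exposure lasts 16 hr at 37 °C before luciferase detection.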

[18] = biological target: ATPase family AAA domain-containing protein 5 (Homo sapiens) (UniProt Q96QE3); assay: Validation screen for small molecules that inhibit ELG1-dependent DNA repair in human embryonic kidney (HEK293T) cells expressing luciferase-tagged ELG1 (AID 493107);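 note: cells co-treated with the DNA-damaging agent 5-fluorouridine alongside compound; inhibitors lower the ELG1-luciferase luminescence signal; nearly all actives have a fitted effect of over 70% in size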
Outline: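 Quantitative HTS in HEK293T cells carrying luciferase-tagged ELG1, stimulated with 5-fluorouridine alongside compound for 16 hr. Loss of luciferase signal marks inhibition of ELG1 response.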

[19] = qHTS for Inhibitors of Cell Surface uPA Generation: Validation Assay (AID 493164);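 note: RAW 264.7 macrophage cells exposed to compound for 18 h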
Outline: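 RAW 264.7, 4000 cells/well, o/n plating; cpd 7-pt 1:5 dilution 2.45 nM–38.3 uM final; 18 h, 37 C/5% CO2; ATP-Lite, 5 s luminescence exposure.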

[20] = biological target: Peptidyl-prolyl cis-trans isomerase NIMA-interacting 1 (Homo sapiens) (UniProt Q13526); assay: qHTS Validation Assay to Find Inhibitors of Pin1 (AID 504536; active = well fitted inhibition curve with a large enough effect in the polarisation, with a control signal flat, not every such curve was filed as active; the % refers to the polarisation)
Outline: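 Fluorescence polarization competition: compounds (titration) displace HiFluor-488-labeled Pin1-1b peptide from Pin1 (0.3 uM final) in pH 7.5 HEPES buffer with DTT, 10 min at room temperature; %Activity normalized to no-enzyme wells, curves fitted.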

Measured: Potency

D(1A) dopamine receptor (Homo sapiens), sequence (P21728 whole entry, looked up): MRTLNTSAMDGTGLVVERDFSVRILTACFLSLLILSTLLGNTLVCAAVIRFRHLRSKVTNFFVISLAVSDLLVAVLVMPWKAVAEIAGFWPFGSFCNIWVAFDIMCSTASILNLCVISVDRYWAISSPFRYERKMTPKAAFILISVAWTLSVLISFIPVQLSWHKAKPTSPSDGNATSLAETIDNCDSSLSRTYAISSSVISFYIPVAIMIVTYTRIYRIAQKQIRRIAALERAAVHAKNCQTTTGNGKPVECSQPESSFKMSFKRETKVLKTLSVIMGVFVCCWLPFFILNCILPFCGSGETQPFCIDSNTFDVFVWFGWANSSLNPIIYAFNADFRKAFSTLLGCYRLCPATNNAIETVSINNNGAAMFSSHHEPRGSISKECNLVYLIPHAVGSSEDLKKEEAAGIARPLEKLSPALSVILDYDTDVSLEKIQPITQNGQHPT
Thioredoxin reductase 1, cytoplasmic (Rattus norvegicus), sequence (O89049 whole entry, looked up): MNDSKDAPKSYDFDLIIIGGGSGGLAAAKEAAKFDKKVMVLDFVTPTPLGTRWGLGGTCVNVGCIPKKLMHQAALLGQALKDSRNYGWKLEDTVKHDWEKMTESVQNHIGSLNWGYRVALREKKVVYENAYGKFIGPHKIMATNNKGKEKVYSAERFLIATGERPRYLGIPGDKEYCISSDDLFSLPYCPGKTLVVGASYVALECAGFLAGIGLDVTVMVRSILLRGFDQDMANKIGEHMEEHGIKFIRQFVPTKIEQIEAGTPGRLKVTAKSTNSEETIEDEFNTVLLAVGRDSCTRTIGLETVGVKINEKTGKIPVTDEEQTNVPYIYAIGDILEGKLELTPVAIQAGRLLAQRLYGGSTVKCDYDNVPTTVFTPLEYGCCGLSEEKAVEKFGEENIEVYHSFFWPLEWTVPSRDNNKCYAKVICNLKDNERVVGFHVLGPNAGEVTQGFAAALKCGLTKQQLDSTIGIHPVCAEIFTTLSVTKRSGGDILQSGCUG
Flap endonuclease 1 (Homo sapiens), sequence (P39748 whole entry, looked up): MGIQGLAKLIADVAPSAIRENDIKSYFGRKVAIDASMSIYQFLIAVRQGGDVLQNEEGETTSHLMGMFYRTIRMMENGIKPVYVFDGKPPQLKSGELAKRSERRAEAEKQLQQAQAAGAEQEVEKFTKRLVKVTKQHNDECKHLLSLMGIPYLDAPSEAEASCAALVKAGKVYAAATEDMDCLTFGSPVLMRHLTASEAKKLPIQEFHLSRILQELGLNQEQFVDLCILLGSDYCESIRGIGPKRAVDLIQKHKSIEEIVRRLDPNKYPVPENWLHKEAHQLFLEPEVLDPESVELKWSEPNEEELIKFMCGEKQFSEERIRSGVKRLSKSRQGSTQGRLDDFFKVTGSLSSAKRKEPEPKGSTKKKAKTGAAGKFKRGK
Chromobox protein homolog 1 (Homo sapiens), sequence (P83916 whole entry, looked up): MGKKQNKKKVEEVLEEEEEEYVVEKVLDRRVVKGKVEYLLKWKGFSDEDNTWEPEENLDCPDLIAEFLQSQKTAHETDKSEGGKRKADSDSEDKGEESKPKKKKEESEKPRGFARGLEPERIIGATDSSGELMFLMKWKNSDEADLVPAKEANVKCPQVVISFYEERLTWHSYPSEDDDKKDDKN
DNA polymerase III PolC-type (Bacillus subtilis (strain 168)), sequence (P13267 whole entry, looked up): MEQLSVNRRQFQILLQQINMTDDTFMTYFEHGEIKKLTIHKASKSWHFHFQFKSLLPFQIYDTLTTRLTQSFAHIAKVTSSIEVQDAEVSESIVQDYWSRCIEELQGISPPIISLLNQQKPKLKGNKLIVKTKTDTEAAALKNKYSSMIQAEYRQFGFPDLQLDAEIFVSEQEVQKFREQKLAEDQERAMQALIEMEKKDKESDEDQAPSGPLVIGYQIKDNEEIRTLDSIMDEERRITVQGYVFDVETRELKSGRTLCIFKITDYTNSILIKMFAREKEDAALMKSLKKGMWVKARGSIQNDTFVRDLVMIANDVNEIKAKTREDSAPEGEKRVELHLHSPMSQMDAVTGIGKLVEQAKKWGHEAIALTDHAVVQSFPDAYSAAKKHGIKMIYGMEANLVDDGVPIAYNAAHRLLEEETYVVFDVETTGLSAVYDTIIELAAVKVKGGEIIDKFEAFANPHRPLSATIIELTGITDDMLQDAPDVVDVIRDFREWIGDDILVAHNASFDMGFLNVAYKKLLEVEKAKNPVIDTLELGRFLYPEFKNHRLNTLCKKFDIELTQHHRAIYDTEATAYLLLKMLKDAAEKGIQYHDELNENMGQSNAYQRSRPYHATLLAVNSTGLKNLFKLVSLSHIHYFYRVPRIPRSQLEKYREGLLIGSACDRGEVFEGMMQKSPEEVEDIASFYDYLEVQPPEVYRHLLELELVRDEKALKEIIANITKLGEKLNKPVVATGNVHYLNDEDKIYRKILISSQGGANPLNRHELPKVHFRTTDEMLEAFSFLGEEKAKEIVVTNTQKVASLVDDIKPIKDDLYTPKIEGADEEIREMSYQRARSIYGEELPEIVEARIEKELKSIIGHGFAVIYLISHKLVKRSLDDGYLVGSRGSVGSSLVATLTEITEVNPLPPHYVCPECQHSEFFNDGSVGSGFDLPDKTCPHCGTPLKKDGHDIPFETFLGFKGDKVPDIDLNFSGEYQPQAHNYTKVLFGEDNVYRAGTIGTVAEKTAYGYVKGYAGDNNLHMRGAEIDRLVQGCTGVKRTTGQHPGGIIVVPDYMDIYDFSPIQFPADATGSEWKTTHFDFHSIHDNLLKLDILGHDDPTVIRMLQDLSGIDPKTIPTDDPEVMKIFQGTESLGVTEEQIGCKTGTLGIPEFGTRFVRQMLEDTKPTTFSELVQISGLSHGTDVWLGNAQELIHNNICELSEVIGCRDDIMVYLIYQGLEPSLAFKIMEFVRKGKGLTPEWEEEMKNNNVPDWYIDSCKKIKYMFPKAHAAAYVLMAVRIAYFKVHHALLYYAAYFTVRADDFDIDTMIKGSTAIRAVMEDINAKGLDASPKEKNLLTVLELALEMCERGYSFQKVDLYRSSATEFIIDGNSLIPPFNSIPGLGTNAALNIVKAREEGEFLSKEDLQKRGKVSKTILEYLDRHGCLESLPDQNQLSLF
Methanococcus maripaludis chaperonin (MmCpn), sequence (Q6LX38 1-543): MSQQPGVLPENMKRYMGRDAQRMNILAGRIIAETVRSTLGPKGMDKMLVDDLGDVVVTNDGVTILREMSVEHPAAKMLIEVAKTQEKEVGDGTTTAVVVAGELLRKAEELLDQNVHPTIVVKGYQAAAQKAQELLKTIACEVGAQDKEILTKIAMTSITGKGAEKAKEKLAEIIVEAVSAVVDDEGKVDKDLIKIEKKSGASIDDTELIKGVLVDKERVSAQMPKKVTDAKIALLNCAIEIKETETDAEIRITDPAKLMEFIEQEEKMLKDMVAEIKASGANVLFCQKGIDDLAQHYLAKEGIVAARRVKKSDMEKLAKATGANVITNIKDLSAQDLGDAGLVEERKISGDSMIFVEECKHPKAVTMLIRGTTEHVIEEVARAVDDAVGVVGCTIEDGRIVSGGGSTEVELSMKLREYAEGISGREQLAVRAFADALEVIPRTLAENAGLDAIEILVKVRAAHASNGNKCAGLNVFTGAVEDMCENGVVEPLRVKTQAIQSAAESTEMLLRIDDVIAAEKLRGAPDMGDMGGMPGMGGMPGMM
Tumor susceptibility gene 101 protein (Homo sapiens), sequence (Q99816 whole entry, looked up, the tested form may be a part): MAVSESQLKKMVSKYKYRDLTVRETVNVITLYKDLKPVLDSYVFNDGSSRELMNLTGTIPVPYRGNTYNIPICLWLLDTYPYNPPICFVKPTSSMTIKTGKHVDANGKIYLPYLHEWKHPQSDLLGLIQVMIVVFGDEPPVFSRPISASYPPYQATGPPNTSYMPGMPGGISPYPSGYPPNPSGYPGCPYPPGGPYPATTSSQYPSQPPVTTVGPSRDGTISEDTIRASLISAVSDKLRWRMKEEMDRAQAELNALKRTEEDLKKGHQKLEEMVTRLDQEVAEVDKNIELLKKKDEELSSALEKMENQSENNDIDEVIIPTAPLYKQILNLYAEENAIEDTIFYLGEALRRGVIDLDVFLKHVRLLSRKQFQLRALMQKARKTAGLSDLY
ATP-dependent 6-phosphofructokinase (Trypanosoma brucei brucei), sequence (O15648 whole entry, looked up): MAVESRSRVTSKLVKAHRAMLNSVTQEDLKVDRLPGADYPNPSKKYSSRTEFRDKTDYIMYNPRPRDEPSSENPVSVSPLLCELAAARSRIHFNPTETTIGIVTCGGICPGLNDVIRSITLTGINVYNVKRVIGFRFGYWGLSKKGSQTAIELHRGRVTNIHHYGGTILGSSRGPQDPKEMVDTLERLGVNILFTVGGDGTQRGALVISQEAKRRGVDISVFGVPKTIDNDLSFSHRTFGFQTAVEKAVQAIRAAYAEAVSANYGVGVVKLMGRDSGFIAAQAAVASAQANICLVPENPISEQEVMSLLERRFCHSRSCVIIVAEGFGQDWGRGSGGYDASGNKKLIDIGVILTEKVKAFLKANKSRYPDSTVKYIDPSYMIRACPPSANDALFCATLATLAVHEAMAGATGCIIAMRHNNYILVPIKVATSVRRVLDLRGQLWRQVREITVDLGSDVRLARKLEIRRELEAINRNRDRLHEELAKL
Beta-2 adrenergic receptor (Homo sapiens), sequence (P07550 whole entry, looked up): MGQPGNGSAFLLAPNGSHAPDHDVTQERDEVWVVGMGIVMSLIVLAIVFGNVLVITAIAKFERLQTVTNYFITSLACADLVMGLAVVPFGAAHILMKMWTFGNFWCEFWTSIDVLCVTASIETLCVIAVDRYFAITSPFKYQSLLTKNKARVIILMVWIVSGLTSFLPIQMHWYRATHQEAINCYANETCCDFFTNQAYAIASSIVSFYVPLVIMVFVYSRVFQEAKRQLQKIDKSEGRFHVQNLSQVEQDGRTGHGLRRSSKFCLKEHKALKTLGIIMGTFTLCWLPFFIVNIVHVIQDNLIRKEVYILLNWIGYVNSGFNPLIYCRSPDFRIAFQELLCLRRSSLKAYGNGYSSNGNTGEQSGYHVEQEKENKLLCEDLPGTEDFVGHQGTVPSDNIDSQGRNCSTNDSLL
Peptidyl-prolyl cis-trans isomerase NIMA-interacting 1 (Homo sapiens), sequence (Q13526 whole entry, looked up): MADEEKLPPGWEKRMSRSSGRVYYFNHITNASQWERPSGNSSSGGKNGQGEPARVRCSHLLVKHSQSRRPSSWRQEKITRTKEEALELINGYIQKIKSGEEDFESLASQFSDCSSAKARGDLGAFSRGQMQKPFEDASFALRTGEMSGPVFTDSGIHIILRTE

C[C@H]1C2Cc3ccc(O)cc3[C@]1(C)CCN2CC1CC1
inactive: all assays above

CC12CCC3C(CCC4=C(O)C(=O)CCC43C)C1CCC2=O (stereo not given)
inactive: all assays above
